Most compounds without a hit are left out; they make up all but 4% or so of the library.
Mtb bLac sens = beta-lactam sensitization of Mtb H37Rv | M. tuberculosis H37Rv growth with meropenem, percent inhibition | inhibition, % at 25 µM | 330,000 compounds, 0.27% hits | AID 434955; call rule not given here;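 also: growth measured after seven days incubation then overnight dye step; 0% = bacteria only wells and 100% = bacteria with antibiotic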
FBA Mtb inh = Mtb fructose-bisphosphate aldolase inhibition; inhibition, % at 1 µM; P9WQA3; purified M. tuberculosis FBA, fluorescence read-out; 360,000 compounds, 2.3% hits; in the data active = inhibition above about 27%;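 also: 0% = vehicle and 100% = reference inhibitor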
Target sequence (P9WQA3 whole entry, looked up): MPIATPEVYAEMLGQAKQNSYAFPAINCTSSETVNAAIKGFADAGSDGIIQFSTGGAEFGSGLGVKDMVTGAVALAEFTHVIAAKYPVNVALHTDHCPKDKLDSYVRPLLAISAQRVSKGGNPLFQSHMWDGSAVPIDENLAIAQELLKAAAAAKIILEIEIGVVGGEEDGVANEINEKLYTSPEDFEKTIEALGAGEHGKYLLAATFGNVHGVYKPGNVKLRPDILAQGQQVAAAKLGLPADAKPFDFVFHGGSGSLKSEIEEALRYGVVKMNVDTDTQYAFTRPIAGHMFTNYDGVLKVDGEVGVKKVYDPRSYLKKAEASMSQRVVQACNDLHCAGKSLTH
Rv3671c inh = Rv3671c (M. tuberculosis) protease inhibition | P9WHR9 | inhibition, % at 5.96 µM | 320,000 compounds, 0.048% hits; in the data active = inhibition above about 38%;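 also: extracellular domain of Rv3671c used as enzyme; 0% = enzyme with DMSO and 100% = no enzyme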
Mtb UGM inh = Mtb UDP-galactopyranose mutase inhibition; purified UGM, fluorescence polarization probe displacement; inhibition, % at 10 µM; 320,000 compounds, 0.06% hits; P9WIQ1; in the data active = inhibition above about 10%, passing the limit was not always enough; inconclusive = no clear call, values can overlap the other calls
RecA splice inh = blocks M. tuberculosis RecA intein splicing. inhibition, % (no concentration beside the values). 290,000 compounds, 0.75% hits. P9WHJ3. cell-free RecA intein splicing, fluorescence; in the data active = inhibition above about 30%; inconclusive = no clear call, values can overlap the other calls;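 also: 0% = vehicle wells and 100% = reference inhibitor control wells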
GDH-TPI counter = GDH-TPI coupled enzyme inhibition counter-screen; 360,000 compounds, 1.2% hits; GDH-TPI coupled enzyme counterscreen, NADH absorbance; inhibition, % at 4.8 µM; AID 588335; in the data active = inhibition above about 30%;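 also: 0% = DMSO wells and 100% = wells lacking the enzyme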
Starred values were filed as active, the others as inactive; ? = inconclusive; . = not tested or not shown; + = active, no number; ! = not confirmed by another sample.

SMILES	Mtb bLac sens	FBA Mtb inh	Rv3671c inh	Mtb UGM inh	RecA splice inh	GDH-TPI counter
CN1CCN(C(=O)/C(=C/c2cn(S(=O)(=O)N(C)C)c3ccccc23)NC(=O)c2ccccc2Cl)CC1	-7.3	-1.5	4.0	-0.1	-0.5	2.2
Cc1cccc2cc(C#N)c(NCCNC(=O)NC3CCCCC3)nc12	-4.4	3.9	7.3	-0.9	-11.2	0.0
COc1cccc(NC(=O)CN(C)CC(=O)Nc2ccc(C)cc2Cl)c1	-8.8	-0.7	5.2	2.1	0.7	0.0
CCCCNC(=O)c1nc(-c2ccncc2)oc1-c1ccccc1	.	+	.	.	.	.
Cc1ccc(C(=O)N/C(=C\c2ccc(-c3cccc([N+](=O)[O-])c3)o2)C(=O)NCCCN2CCOCC2)cc1	9.3	-0.4	5.4	-1.0	-2.2	47.0*
CCn1cc(/C=C(\NC(=O)c2ccccc2F)C(=O)N2CCCC2)c2ccccc21	4.3	-6.4	-3.4	0.4	1.4	31.8*
COCc1cc(C)nc(N2CCCCC2)c1C#N	-3.4	10.6	2.8	3.9	-1.3	-2.6
N#C/C(=C\c1ccc(O)cc1)C(=O)O	.	-1.2	.	.	.	34.7*!
COc1cc(C(=O)N/N=C/c2cn(Cc3cccc(F)c3)c3ccccc23)ccc1O	4.2	3.7	.	1.2	-0.1	35.2*
Cc1cc(C)nc(NC2=NCCN2C(=S)Nc2c(C)cccc2C)n1	3.2	1.3	8.3	1.4	2.5	0.6
CCn1cc(/C=C(\NC(=O)c2ccccc2F)C(=O)N2CCOCC2)c2ccccc21	5.0	-1.7	-0.2	-2.2	-1.1	30.8*
Cc1ccc(N(C)S(=O)(=O)c2ccc3c(c2)NC(=O)C(C)S3)cc1 (centres undefined)	-3.8	2.7	-4.3	-1.3	4.6	3.5
N#Cc1nc(-c2cccc(Cl)c2)oc1NCc1cccnc1	67.0	141.0*	-7.0	0.0	1.6	13.1
Cc1cc(=O)oc2c(C)c(OCC(=O)N3CC[C@@]4(O)CCCC[C@H]4C3)ccc12	-5.2	14.9	-2.8	2.8	-4.7	11.1
Cc1cc([N+](=O)[O-])nn1Cc1ccc(C(=O)N/N=C/c2ccc(N(C)C)cc2)cc1	-10.4	-6.1	3.3	3.4	4.1	40.5*
COc1cccc(Oc2c(C)oc3c(CN4CCCC4)c(O)ccc3c2=O)c1	-5.3	172.5*	-3.4	-0.4	-4.2	23.2
CC(=O)N1CCN(S(=O)(=O)c2cccc(C(=O)NNC(=O)Cn3nc(C)cc3C)c2)CC1	-1.6	3.0	5.6	10.4*	.	12.6
NC(=N\N=Cc1ccco1)/C(N)=N/N=Cc1ccco1	.	-2.4	.	.	.	58.1*
Clc1ccccc1CN1CCN(/N=C/C=C/c2ccco2)CC1	-6.3	-0.9	-13.0	-1.3	5.0	41.5*
COc1ccc(OC)c(CC(NC(C)=O)C(=O)NC2CCN(S(=O)(=O)c3ccc(NC(C)=O)cc3)CC2)c1 (centres undefined)	-0.4	1.2	5.3	1.3	-1.0	7.6
Cn1c2ccccc2c2cc(/C=C(\NC(=O)c3ccccc3)C(=O)O)ccc21	-5.4	-3.1	-3.6	4.1	0.0	35.3*
CCN(C(=O)c1cc2cc3ccc(C)cc3nc2o1)c1ccc(OC)cc1	82.9	-3.6	-4.1	1.7	3.7	18.6
Cc1ccc(C(=O)Nc2c[nH]c(=O)[nH]c2=O)cc1	2.1	-1.4	6.8	0.4	-1.4	6.4
COc1ccc(-c2c(C#Cc3ccsc3)c3cc(-c4ccc5[nH]ccc5c4)ccc3n2C)cc1	-1.6	18.5	1.1	-0.1	.	47.1*
CC1(C)CC(C(CCN(Cc2ccccc2)C(=O)c2ccco2)c2ccc(F)cc2)CCO1 (centres undefined)	-1.8	0.7	0.5	0.0	35.4*	2.3
SMILES	Mtb bLac sens	FBA Mtb inh	Rv3671c inh	Mtb UGM inh	RecA splice inh	GDH-TPI counter
CCCCNC(=S)N1CCN(c2ccc(C(C)=O)cc2)CC1	4.0	-0.7	-10.5	3.9	-0.3	34.8*
CCCC1=[N+](CC(=O)c2ccccc2)CCn2c(C)ccc21	3.8	-3.7	7.1	-1.2	.	35.2*
CCN(CC)S(=O)(=O)c1ccc(C(=O)NC(=S)N2CCN(c3ccccc3O)CC2)cc1	.	0.1	.	.	.	5.3
CC1CCCC(C)N1C(=O)c1cc(-c2ccc3c(c2)OCO3)on1 (centres undefined)	54.8	-1.8	0.2	-1.4	1.2	0.0
O=C(Nc1ccc(Cl)cc1N1CCOCC1)C1CC1	-2.5	2.9	0.6	-2.1	0.4	9.8
COc1ccccc1CNC(=O)c1ccc(NS(=O)(=O)c2cccs2)cc1	-9.5	-3.0	-18.6	5.3	3.2	-12.3
N#Cc1c(N)oc(-c2ccc3c(c2)OCO3)c1-c1ccc2c(c1)OCO2	-3.9	9.2	6.6	0.2	3.1	7.7
CCN(CCn1cccn1)C(=O)c1cc(COc2cccc3cccnc23)on1	2.4	4.0	2.4	.	-0.7	-3.1
COc1ccc(C(=O)N(Cc2ccccc2)Cc2cc3cc4c(cc3[nH]c2=O)OCCO4)cc1	-2.6	3.0	2.9	2.3	1.1	12.7
Clc1ccc(C2=CC(c3ccco3)n3ncnc3N2)cc1 (centres undefined)	17.2	37.6*	-1.6	-4.9	-383.0	30.4
Cc1nc(NC(=O)c2ccco2)sc1C(=O)O	0.3	1.5	2.9	-1.5	0.0	11.9
CCOC(=O)c1[nH]c(C)c(C(=O)N2CCN(C(=O)c3ccco3)CC2)c1C	-4.0	-0.6	15.3	-0.7	0.4	14.5
COc1cccc(/C=N/NC(=S)Nc2cccc(S(=O)(=O)N(C)C)c2)c1	-7.7	1.1	-17.3	0.8	-4.9	16.9
O=C(OCc1nc2ccsc2c(=O)[nH]1)c1cccc(S(=O)(=O)N2CCOCC2)c1	-4.7	-2.1	6.4	8.4	-3.2	3.6
N#C/C(=C\c1ccccc1[N+](=O)[O-])C(=O)Nc1ccc(S(N)(=O)=O)cc1	2.4	-0.6	0.2	-2.2	-2.6	-3.4
O=c1[nH]c2cc3c(cc2cc1CN(Cc1cccnc1)C(=S)NCc1ccco1)OCO3	-7.4	9.6	0.3	0.8	-3.5	0.3
C/C(N)=C(/C#N)C(=O)CSc1nc2ccccc2c(=O)n1CCCOC(C)C	1.6	-2.8	-3.7	-0.6	2.4	1.9
CCn1cc(/C=C(\NC(=O)c2ccc(OC)cc2)C(=O)NCCCn2ccnc2)c2ccccc21	.	-4.5	.	.	.	37.2*
Cc1ccc2nc(-c3cccc(N)c3)[nH]c2c1	-0.2	137.0*	-3.7	-0.4	0.5	8.4
Cc1cccn2c(=O)c3cc(C(=O)NCC4CCCO4)c(=N)n(CC4CCCO4)c3nc12 (centres undefined)	-10.4	+	-1.4	2.0	.	6.2
CCc1ccc(/C=N\NC(=O)c2ccc(Br)o2)s1	3.8	-2.2	0.2	-1.7	1.8	47.3*
CNCC(O)CN(c1ccccc1)c1ccccc1 (centres undefined)	-10.4	4.0	0.7	-0.6	40.5*	-11.2
CC(=O)c1cccc(OCC(=O)c2cc(C)n(-c3cc(C)on3)c2C)c1	7.9	1.3	3.2	2.4	3.0	3.9
CCN1CCN(Cc2c(O)ccc3c(C)cc(=O)oc23)CC1	0.5	+	3.5	-5.3	-29.1	16.7
COc1cc(/C=N/NC(=O)c2cc3c(ccc4ccccc43)o2)cc(OC)c1O	5.1	5.2	9.0	-2.1	-7.1	49.0*
O=c1c2ccccc2nc2n1CCC2	-4.8	-1.6	6.5	3.3	50.6*	10.5

High-throughput results as filed in PubChem BioAssay.
